# Hits are enriched below; roughly 0.85% of the tested compounds scored in any of these assays.
# BLM helicase inh – inhibitors of human Bloom syndrome helicase BLM. P54132. recombinant BLM DNA unwinding, fluorescence dequenching. Potency, µM (highest dose often 56.1 µM), without a hit: at the highest dose activity change, negative = inhibition, most hits filed as inhibitors. actives 0.2% (n = 350,000);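 also: plate controls were vehicle for no effect and no enzyme for full effect; nearly all actives have a fitted effect of over 35% in size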
# GLS inh – inhibitors of human glutaminase (GLS) | O94925 | GLS enzymatic activity, qHTS titration | Potency, µM (titrated, usually from 45.5 µM), without a hit: at the top dose activity change, negative = inhibition, hits mostly inhibitors | actives 0.21% (n = 410,000) | AID 624170
#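 Glutamate formation by hKGA was monitored fluorometrically using coupled glutamate oxidase, HRP and Amplex Red. Substrate was added as 1 mM L-glutamine solution; incubation was 30 min at RT after an initial read.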
# APEX1 inh – inhibitors of human APE1 endonuclease | recombinant APE1, TAMRA/BHQ-2 abasic DNA cleavage fluorescence | P27695 | Potency, µM (highest dose often 65.8 µM), for inactives: at the top dose activity change, negative = inhibition, actives largely listed as inhibitors | actives 0.35% (n = 350,000);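 also: plate controls were vehicle for no effect and reference inhibitor for full effect; nearly all actives have a fitted effect of over 55% in size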
#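 Quantitative HTS: incision of a TAMRA/BHQ-2 double-stranded substrate bearing a tetrahydrofuran abasic site by 0.75 nM APE1 raises fluorescence. Substrate 50 nM final, added after 15 min compound preincubation at room temperature; progress as third-minus-first kinetic read difference.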
# PGK inhibitor – blocks T. brucei phosphoglycerate kinase; P07378; PGK/GAPDH coupled, Kinase-Glo luminescence, 60 min; Potency, µM (titrated, usually from 57.5 µM), for inactives: top-dose activity change, negative = inhibition, most hits filed as inhibitors; actives 0.043% (n = 380,000); AID 602233; also: nearly all actives have a fitted effect of over 60% in size
#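 Recombinant glycosomal PGK reaction used 1,3-bisphosphoglycerate generated in-well by GAPDH (100nM final) in 100mM TEA pH 7.6, 5mM MgCl2, 0.01% Tween-20. After 60 minutes at room temperature, ATP was read by Kinase-Glo Plus luminescence end-point.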
# RECQ1 inh – blocks DNA unwinding by human RECQ1. P46063. RECQ1 DNA unwinding, red fluorescence kinetic read. Potency, µM (highest dose often 57.3 µM), inactives show at the top dose activity, negative = inhibition, usual class: inhibitors. actives 0.54% (n = 240,000);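 also: plate controls were vehicle for no effect and no enzyme for full effect; nearly all actives have a fitted effect of over 30% in size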
# Target sequence (P46063 whole entry, looked up): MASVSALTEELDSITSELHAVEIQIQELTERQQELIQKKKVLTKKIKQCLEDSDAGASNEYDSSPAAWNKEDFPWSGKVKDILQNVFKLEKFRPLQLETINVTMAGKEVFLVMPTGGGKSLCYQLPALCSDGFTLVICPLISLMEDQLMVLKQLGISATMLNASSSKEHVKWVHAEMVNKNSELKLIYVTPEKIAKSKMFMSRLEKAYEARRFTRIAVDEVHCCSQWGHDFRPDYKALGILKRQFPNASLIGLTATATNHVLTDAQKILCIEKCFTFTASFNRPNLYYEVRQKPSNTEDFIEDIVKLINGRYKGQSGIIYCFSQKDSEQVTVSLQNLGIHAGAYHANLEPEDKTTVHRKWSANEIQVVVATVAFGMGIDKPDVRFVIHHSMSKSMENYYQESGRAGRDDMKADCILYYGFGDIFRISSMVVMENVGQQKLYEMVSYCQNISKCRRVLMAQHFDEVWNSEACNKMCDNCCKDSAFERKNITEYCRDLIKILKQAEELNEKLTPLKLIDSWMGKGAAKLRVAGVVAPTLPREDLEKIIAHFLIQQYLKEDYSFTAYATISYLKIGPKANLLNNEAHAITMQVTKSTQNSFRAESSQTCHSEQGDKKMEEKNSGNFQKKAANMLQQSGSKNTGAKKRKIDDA
#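 50 nM RECQ1T1 preincubated 15 min with compound in Tris pH 8.0 buffer with MgCl2, DTT, Tween-20 and 2.5 ug/ml poly(dI-dC); started with 200 nM TAMRA/BHQ-2 forked duplex and 2 mM ATP. Unwinding read as fluorescence (525/598 nm), two reads 2 h apart.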
# TDP1 block – TDP1 (human) enzyme inhibition; recombinant TDP1, AlphaScreen DNA substrate cleavage; Potency, µM (titrated, usually from 130 µM), without a hit: top-dose activity change, negative = inhibition, hits mostly inhibitors; actives 0.28% (n = 350,000); also: nearly all actives have a fitted effect of over 40% in size
#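 Compounds were preincubated with Tdp1 (1 nM final) for 15 min at room temperature before substrate (15 nM final) started a 5 min reaction; beads (10 ug/ml final) were then added for 10 min before AlphaScreen detection.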
# * hit, by the source's call; i = inactive; ? = inconclusive; nt = no result shown; ! = repeats disagree; [ ] = another dose, or the depositor's remark. Calls follow the shape of the dose curve; as a rule, active = well fitted curve in the direction sought with a large enough effect; inconclusive = small, poorly fitted or top-dose-only effect, or another doubt; inactive = no such curve, though single readings can be large; an effect the other way counts as inactive or inconclusive. Unless noted, % is scaled to controls: 0 for no effect and ±100 for the full control effect; potency is read from the fitted curve at half-maximal effect.
SMILES,BLM helicase inh,GLS inh,APEX1 inh,PGK inhibitor,RECQ1 inh,TDP1 block
Cc1cccc(NC(=O)CNC(=O)c2cccc(-n3cccc3)c2)c1C,nt,-30%,1.9µM*,?,nt,nt
CC(C)C[C@@H](NC(=O)[C@@H](Cc1ccccc1)NC(=O)c1cnccn1)B(O)O,2%,19%,nt,nt,nt,nt
c1nc(NCCc2cnc[nH]2)c2ccc(-c3ccc4c(c3)OCO4)cc2n1,nt,nt,nt,nt,nt,7%
COC(=O)C1=C(C(=O)OC)[C@@H]2N(Cc3ccccc3)c3ccccc3[C@@]23C[C@@H](C(=O)OC)N(S(=O)(=O)c2ccc([N+](=O)[O-])cc2)C3=N1,0%[12.4 µM],nt,-2%[12.4 µM],nt,-21%[11.5 µM],10%[21 µM]
Cc1ccc(C(O)(C(=O)NNc2ccccn2)c2ccc(C)cc2)cc1,2%,13µM*,2%,-3%,i,4%
O=C(O)C(c1ccccc1)N1C(=O)/C(=C\c2ccc(-c3ccccc3Cl)o2)SC1=S (configuration not stated),?,-4%,?,11µM*,nt,nt
O=C(C[C@@H]1C/C=C\C[C@H](NC(=O)OCC2c3ccccc3-c3ccccc32)C(=O)OC[C@@H]2CCCN2C1=O)NCCO,nt,6%,9.5µM*,-1%,nt,?
Cc1cccc(NC(=O)CN2CCN(C(=O)c3ccc(OCc4cn5ccccc5n4)cc3)CC2)c1C,nt,-3%,-8%,-12%,nt,45µM*
O=C(COc1ccc2oc(-c3ccccc3)cc(=O)c2c1)NCc1ccco1,-17%,1%,?,-16%,-12%,50µM*
O=C1CCCC2=C1C1(CCOCC1)N=C(Nc1nc3ccccc3o1)N2,nt,nt,nt,nt,nt,-5%
N#Cc1nc(NCCCCO)nc(Nc2ccccc2)n1,-3%,nt,-12%,nt,0%,10%
COc1ccc(-c2cc(C(=O)NCc3ccco3)c3ccccc3n2)c(OC)c1,-9%,-1%,0%,0%,nt,8.9µM*
CCOC(=O)c1cc(-c2ccc(N3CCOCC3)cc2)nn1-c1ccccc1,-7%,14%,-1%,-8%,0%,-2%
CC(=O)N(c1ccccc1C)C1CCCC1,1%,0%,3%,10%,-1%,2%
O=C(Cn1sc2ccccc2c1=O)Nc1ccc(Br)cc1,nt,7.1µM*,nt,-3%,nt,nt
O=C1C=C(CO)OCC1=O,nt,-1%,nt,nt,nt,nt
NC(=O)C1CCN(C2=C(Cl)C(=O)c3ccccc3C2=O)CC1,-10%,-9%,1%,-7%,2%,-5%
CC1=CC(=O)c2ccccc2C1=O,18µM*!,11%,-3%,2%,-12%,6%
O=C1NN(c2ccccc2)C(=O)/C1=C/c1ccc(Sc2ccc(Cl)cc2)o1,-14%,-19%,0%,-4%,?,5%
CCCSc1nc(C)c(-c2csc(C(C#N)=C3CCCC3)n2)cc1C#N,-6%,-1%,?,-8%,7.9µM*,-6%
CC1CCCC(C)N1/N=C/c1ccc(O)c(O)c1 (configuration not stated),-12%,-7%,11%,i,nt,nt
CC1(C)CCC[C@]2(C)[C@H]3CC(=O)O[C@]3(C)CC[C@@H]12,-2%,-3%,20%,-3%,-9%,6%
C=CC1=C(C)C2=CC3=NC(=C(CC(=O)[O-])C4=NC(=C(C)C4=C([O-])[O-])C=c4[n-]c(c(C)c4CC)=CC1=N2)C(CCC(=O)[O-])C3C.[Cu+2].[Na+].[Na+].[Na+] (configuration not stated),nt,nt,0.4µM*,nt,nt,nt
N#Cc1c(-c2cccc(O)c2)no[n+]1[O-],nt,nt,-3%,nt,nt,nt
COc1cc(/C=C2\SC(c3ccc(C)cc3)=NC2=O)cc(OC)c1OC,-8%,-7%,-5%,nt,i,3%
SMILES,BLM helicase inh,GLS inh,APEX1 inh,PGK inhibitor,RECQ1 inh,TDP1 block
Brc1ccc(Nc2nc(-c3cccnc3)cs2)cc1,1%,?,15%,i,1%,7%
C#CCOCCOCCOCCNc1nc(N2CCN(C(=O)CCCCCCCCCCNC(=O)[C@H]([C@@H](C)CC)n3cc(CCCCN=C(N)N)nn3)CC2)nc(N2CCN(C(=O)CCCCCCCCCCNC(=O)[C@H](CCCCN)n3cc(C)nn3)CC2)n1,nt,16µM*,?,16%,nt,15%
COc1ccnc2c1c(=O)n(Cc1ccccc1Cl)c(=O)n2C,-3%,13µM*,2%,0%,nt,-2%
COc1cc(C(C)=O)ccc1OCCCN1CCC(c2noc3cc(F)ccc23)CC1,nt,20%,nt,nt,nt,nt
C[C@H]1O[C@@H](O[C@H]2CC[C@@]3(C)[C@H](CC[C@@H]4[C@@H]3C[C@@H](O)[C@]3(C)[C@@H](C5=CC(=O)OC5)CC[C@]43O)C2)C[C@H](O)[C@@H]1O[C@H]1C[C@H](O)[C@H](O[C@H]2C[C@H](O)[C@H](O[C@@H]3O[C@H](CO)[C@@H](O)[C@H](O)[C@H]3O)[C@@H](C)O2)[C@@H](C)O1,nt,nt,-8%,nt,nt,nt
FC(F)Oc1ccc(C2=Nn3c(nnc3-c3ccccc3C(F)(F)F)SC2)cc1OCC1CC1,nt,nt,-2%,nt,nt,nt
N#CN1CCC(N[S+](=O)([O-])c2cccc(F)c2)CC1,nt,nt,nt,nt,nt,1%
O=C(O)c1cc(Cl)c2c(c1)OCO2,-1%,20µM*,?,-21%,-19%,nt
CC(=O)N(C1=C(Cl)C(=O)c2ccccc2C1=O)C1CCCCC1,-1%,6.3µM*,-6%,-1%,-1%,nt
CCOc1cc(/C=N/N=C2/NC(=O)C(CC(=O)O)S2)ccc1OCc1ccc(Cl)cc1Cl (configuration not stated),-7%,-11%,?,?,i,20µM*
N#CCC(=O)Nc1ccc(C(=O)NNC(=S)NC2CCCCC2)cc1,nt,18µM*,6%,-8%,nt,0%
COc1ccc(-c2cc(C#N)nc(NN)n2)cc1,-7%,18µM*,8%,0%,-10%,-3%
O=C(NC1CCS(=O)(=O)C1)c1ccc(Br)s1 (configuration not stated),nt,6%,10%,6%,nt,100µM*
C=CCn1c(SCC(=O)Nc2nnc(C)s2)nnc1C1CC1,-1%,0%,-33%,-8%,nt,28µM*
NC(=S)n1[nH]c(-c2ccc([N+](=O)[O-])cc2)c(N=Nc2ccccc2[N+](=O)[O-])c1=O,-6%,-10%,13%,-8%,i,0%
O=S(=O)(NCC1CCCO1)c1cc(Cl)ccc1Cl (configuration not stated),-2%,1%,7%,-7%,-12%,1%

# Screens: PubChem, National Center for Advancing Translational Sciences (NCATS)
